# Records with an inconclusive call do not appear. Active and inactive are the calls of the source. The call rests on the fitted dose curve; in most records, active means well fitted activation curve with a large enough effect; inconclusive means small, poorly fitted or top-dose-only effect, or effect the other way; inactive means flat fitted curve, though single readings scatter.
# Assay: Cellular Toxicity (caspase-3) NIH 3T3 (AID 666);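 further: caspase signal read after 16 h compound exposure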
# Conditions: NIH 3T3 caspase-3 activation, apoptosis/toxicity, 0% DMSO, 100% is 100 µM tamoxifen; series mostly up to 92.2 µM
# Description: NIH Chemical Genomics Center [NCGC]
# NIH Molecular Libraries Screening Centers Network [MLSCN]
# National Institutes of Environmental Health Sciences [NIEHS]
# National Toxicology Program [NTP]
# We have developed a 1536-well cell-based assay for quantitative high throughput screening (qHTS) against a number of cell lines to determine in vitro caspase 3/7 of small molecules. This particular assay uses the NIH 3T3 cell line which is derived from mouse fibroblasts.
# NCGC Assay Protocol Summary:
# The Caspase-Glo 3/7 assay (Promega) is a homogeneous method to measure caspase-3 and caspase-7 activities in cultured cells. The quantitation of caspase 3/7 activity is based on the cleavage of a peptide-aminoluciferin substrate. After caspase cleaves the substrate the free aminoluciferin is liberated and serves as the substrate of luciferase, which generates the light. The luminescent signal is proportional to amount of caspase 3/7 activity present.
# Using the Caspase-Glo 3/7 assay, the amount of caspase 3/7 activity was measured in the NIH 3T3 cell line with complete culture medium following compound treatment for 16 hours. The assay was performed in opaque white 1536-well plates. In the screen, tamoxifen and doxorubicin were used as positive controls. Library compounds were measured for their ability to cause the activation of caspase 3/7 in the cell line, as reflected by an increase in luminescence signal, in a concentration-dependent manner. Data were normalized to the controls for basal activity (DMSO only) and 100% stimulation (100 uM tamoxifen). AC50 values were determined from concentration-response data modeled with the standard Hill equation.
# qHTS protocol for caspase 3/7 assay in NIH 3T3 cells
# [Step] [Parameter] [Value] [Description]
# 1. Reagent; 5 uL; 1000 NIH 3T3 cells/well
# 2. Time; 5 hr; 37 °C incubation
# 4. Controls; 23 nL; Tamoxifen 0.23 uM to 100 uM & Doxorubicin 7.0 pM to 100 uM
# 5. Time; 16 hr; 37 °C incubation
# 6. Reagent; 5 uL; Caspase-Glo 3/7 reagent
# 7. Time; 20 min; Room Temperature
# 8. Detection; Luminescence; Viewlux plate reader
# Keywords: caspase 3/7, apoptosis, NIH 3T3 cell line, luminescence, NTPHTS, NTPHTS_NCGC, NIEHS, EPA, DSSTox, MLSMR, MLSCN, NIH Roadmap, qHTS, NCGC
row,SMILES,outcome
1,Oc1ccc(Cl)cc1Cc1cc(Cl)ccc1O,inactive
2,Oc1c(Cl)cc(Cl)c(Cl)c1Cc1c(O)c(Cl)cc(Cl)c1Cl,inactive
3,COc1ccc(C(=O)c2ccccc2)c(O)c1,inactive
4,NCCNc1cccc2ccccc12,inactive
5,CCCCC(CC)COC(=O)c1ccc(N(C)C)cc1 (centres undefined),inactive
6,COc1ccc(C(Cl)=C(c2ccc(OC)cc2)c2ccc(OC)cc2)cc1,inactive
7,O=C(O)c1ccc(S(=O)(=O)N(Cl)Cl)cc1,inactive
8,OC[C@H]1O[C@@H]2O[C@H]3[C@H](O)[C@@H](O)[C@@H](O[C@H]4[C@H](O)[C@@H](O)[C@@H](O[C@H]5[C@H](O)[C@@H](O)[C@@H](O[C@H]6[C@H](O)[C@@H](O)[C@@H](O[C@H]7[C@H](O)[C@@H](O)[C@@H](O[C@H]8[C@H](O)[C@@H](O)[C@@H](O[C@H]1[C@H](O)[C@H]2O)O[C@@H]8CO)O[C@@H]7CO)O[C@@H]6CO)O[C@@H]5CO)O[C@@H]4CO)O[C@@H]3CO,inactive
9,CCCN(CCC)S(=O)(=O)c1ccc(C(=O)O)cc1,inactive
10,NC(=O)c1ccccc1O,inactive
11,C/C=C/c1ccc(O)c(OC)c1,inactive
12,CCOc1ccc(NC(C)=O)cc1,inactive
13,CCOc1ccccc1C(N)=O,inactive
14,C=C[C@H]1CN2CC[C@H]1C[C@@H]2[C@@H](O)c1ccnc2ccc(OC)cc12,inactive
